The nature of experiment [1]: qHTS assay to identify small molecule antagonists of the thyroid receptor (TR) signaling pathway - cell viability counter screen (AID 743064). Also: nearly all actives have a fitted effect of over 50% in size. Also: potency is read from the fitted curve at half-maximal effect. In short, it runs like this: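 GH3.TRE-Luc cells, 4 h pre-plating; cpd + T3 1 nM final; 37 °C 23.5 h; CellTiter-Fluor 30 min; fluorescence read.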
On the technique in general: qHTS replaces the single test concentration by a dilution series.

The nature of experiment [2]: qHTS assay to identify small molecule antagonists of the thyroid receptor (TR) signaling pathway (AID 743065). Also: nearly all actives have a fitted effect of over 55% in size. Also: potency is read from the fitted curve at half-maximal effect. In short, it runs like this:
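GH3.TRE-Luc rat pituitary cells carrying two TR response elements driving luciferase were plated for 4 h, given compound plus 1 nM T3 (final), and incubated 23.5 h at 37 C. ONE-Glo luminescence measured reporter inhibition; CellTiter-Fluor fluorescence tracked cytotoxicity.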

The test system of experiment [3] is thyroid hormone receptor (rat, GH3 cells). As to the kind of experiment: qHTS assay to identify small molecule agonists of the thyroid receptor (TR) signaling pathway (AID 743066; calls by dose curve).
Experiment [4] concerns the target Estrogen receptor (Homo sapiens) (UniProt P03372). As to the kind of experiment: qHTS assay to identify small molecule antagonists of the estrogen receptor alpha (ER-alpha) signaling pathway (AID 743069; active = well fitted curve in the direction sought with a large enough effect in the signal ratio in the repeat runs, not every such curve was filed as active; the % refers to the signal ratio). In short, it runs like this:
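A 17beta-estradiol challenge was applied right after compound transfer to ER-alpha-UAS-bla HEK293 cells previously kept in charcoal-stripped serum. Plates stood 18 hr at 37C and 5% CO2; fluorescence was read following 2 hr FRET substrate loading at room temperature.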

Experiment [5] can be described thus: qHTS assay to identify small molecule antagonists of the estrogen receptor alpha (ER-alpha) signaling pathway - cell viability counter screen (AID 743074; calls by dose curve;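 also: HEK293 cells carrying ER-alpha-UAS-bla reporter stimulated with 17beta-estradiol; nearly all actives have a fitted effect of over 45% in size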).
The target of experiment [6] is Estrogen receptor (Homo sapiens) (UniProt P03372). As to the kind of experiment: qHTS assay to identify small molecule agonists of the estrogen receptor alpha (ER-alpha) signaling pathway (AID 743075; calls by dose curve;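 also: HEK293 GripTite cells with ER-alpha and UAS-driven beta-lactamase reporter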).
Experiment [7] has the same target. As to the kind of experiment: qHTS assay to identify small molecule agonists of the estrogen receptor alpha (ER-alpha) signaling pathway using the BG1 cell line (AID 743079). Also: nearly all actives have a fitted effect of over 20% in size. The note with it: BG1Luc4E2 cells, ERE-luciferase agonist, 22 h; activation: at 70.3 µM (top of the series).
A short description of experiment [8]: qHTS assay to identify small molecule antagonists of the estrogen receptor alpha (ER-alpha) signaling pathway using the BG1 cell line (AID 743080; calls by dose curve;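 also: BG1 cells stimulated with 17beta-estradiol alongside compound; nearly all actives have a fitted effect of over 25% in size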). In short, it runs like this:
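Readout is ONE-Glo luminescence, taken 30 min at room temperature after reagent addition, preceded by a CellTiter-Fluor viability read; BG1-Luc-4E2 cells had received compound and 17beta-estradiol for 21.5 h at 37 C.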

A short description of experiment [9]: qHTS assay to identify small molecule antagonists of the estrogen receptor alpha (ER-alpha) signaling pathway using the BG1 cell line - cell viability counter screen (AID 743081).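 Also: compound given together with 17beta-estradiol as the ER stimulus; nearly all actives have a fitted effect of over 45% in size.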 Also: potency is read from the fitted curve at half-maximal effect.
The target in the next experiment is Aromatase (Homo sapiens) (UniProt P11511). As to the kind of experiment: qHTS assay to identify aromatase inhibitors (AID 743083). Also: nearly all actives have a fitted effect of over 55% in size. Also: potency is read from the fitted curve at half-maximal effect.
Experiment [10] in a line: qHTS assay to identify aromatase inhibitors - cell viability counter screen (AID 743084).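 Also: cells stimulated with testosterone during compound exposure; nearly all actives have a fitted effect of over 55% in size.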 Also: potency is read from the fitted curve at half-maximal effect.
Experiment [11] addresses Aryl hydrocarbon receptor (Homo sapiens) (UniProt P35869). As to the kind of experiment: qHTS assay to identify small molecule that activate the aryl hydrocarbon receptor (AhR) signaling pathway (AID 743085).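 Also: HG2L7.5c1 human HepG2 liver cells with stably integrated DRE-driven firefly reporter; nearly all actives have a fitted effect of over 15% in size.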 In short, it runs like this: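 Luminescence read-out: ONE-Glo reagent, 30 min at room temperature, in HG2L7.5c1 HepG2 reporter cells treated 24 h at 37C. Viability was measured beforehand by CellTiter-Fluor fluorescence after 30 min at 37C.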

Experiment [12] in a line: qHTS assay to identify small molecule that activate the aryl hydrocarbon receptor (AhR) signaling pathway - cell viability counter screen (AID 743086). Also: nearly all actives have a fitted effect of over 45% in size. Also: potency is read from the fitted curve at half-maximal effect. A digest of the protocol: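 HepG2-AhR-luc (HG2L7.5c1) cells, 4000/well, were preincubated 5 h at 37C, exposed to compound in qHTS format for 24 hr at 37C, then given CellTiter-Fluor for 30 min; viability was read as fluorescence in the reporter wells.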

In experiment [13] the target is Peroxisome proliferator-activated receptor gamma (Homo sapiens) (UniProt P37231). As to the kind of experiment: qHTS assay to identify small molecule agonists of the peroxisome proliferator-activated receptor gamma (PPARg) signaling pathway (AID 743094; active = well fitted activation curve with a large enough effect in the signal ratio in the repeat runs, not every such curve was filed as active; the % refers to the signal ratio). In short, it runs like this:
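Reporter activation was scored by fluorescence of cleaved LiveBLAzer B/G substrate (1 h, room temperature) in PPARg-bla HEK293H cells previously treated 17 h at 37C with DMSO-dissolved compounds.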

Experiment [14] shares this target. As to the kind of experiment: qHTS assay to identify small molecule antagonists of the peroxisome proliferator-activated receptor gamma (PPARg) signaling pathway (AID 743191; calls by dose curve; also: nearly all actives have a fitted effect of over 30% in size). A digest of the protocol:
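GeneBLAzer PPARg UAS-bla HEK293H cells carrying a UAS-driven beta-lactamase reporter were plated at 3000 cells/well, preincubated 5 h at 37C, then given compound for 17 h at 37C; LiveBLAzer B/G FRET substrate was read after 1 h at room temperature.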

Experiment [15] in a line: qHTS assay to identify small molecule antagonists of the peroxisome proliferator-activated receptor gamma (PPARg) signaling pathway - cell viability counter screen (AID 743194). Also: nearly all actives have a fitted effect of over 55% in size. A digest of the protocol: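 PPARg-UAS-bla HEK293H cells were plated, rested 5 h at 37 C, then treated with compounds plus rosiglitazone (50 nM final) for 17 h at 37 C; viability was then read by CellTiter-Glo luminescence after 30 min at room temperature.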

A short description of experiment [16]: qHTS assay for small molecule agonists of the antioxidant response element (ARE) signaling pathway (AID 743202; active = well fitted activation curve with a large enough effect in the signal ratio in the repeat runs, not every such curve was filed as active; the % refers to the signal ratio). In short, it runs like this: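 Following a 16 h, 37 C exposure of reporter HepG2 cells (ARE-driven beta-lactamase, 2,000 cells/well) to compounds, FRET substrate was applied for 2 h at room temperature and fluorescence intensity recorded.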
The nature of experiment [17]: qHTS assay for small molecule agonists of the antioxidant response element (ARE) signaling pathway - cell viability counter screen (AID 743203; calls by dose curve; also: nearly all actives have a fitted effect of over 55% in size). A digest of the protocol:
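Viability counter screen: stably transfected ARE-bla HepG2 line, 16 hrs compound exposure at 37C/5% CO2, ATP-based CellTiter-Glo luminescence measured in the reporter wells.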

The nature of experiment [18]: qHTS assay for small molecule activators of the heat shock response signaling pathway - cell viability counter screen (AID 743209). Also: nearly all actives have a fitted effect of over 50% in size. A digest of the protocol:
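Viability of HSE-bla HeLa cells is measured with CellTiter-Glo in the wells already used for the reporter read. Compound exposure lasts 5 h at 37 C, and luminescence is read after 30 min at room temperature.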

Experiment [19] can be described thus: qHTS assay for small molecule activators of the heat shock response signaling pathway (AID 743210; active = well fitted activation curve with a large enough effect in the signal ratio in the repeat runs, with a control signal flat, not every such curve was filed as active; the % refers to the signal ratio). A digest of the protocol:
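Heat shock element–beta-lactamase HeLa reporter cells; qHTS with compounds for 5 h at 37 C; detection by FRET substrate fluorescence after 2.5 h at RT.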

Drawing on PubChem BioAssay (Tox21), this text covers Potency and outcome for 7 compounds.

Results filed as inconclusive are left out. Activity calls are given as the source filed them. Unless noted, calls follow the shape of the dose curve; as a rule, active = well fitted curve in the direction sought with a large enough effect in the repeat runs; inconclusive = weak or mixed curves; inactive = no such curve, though single readings can be large; an effect the other way counts as inactive or inconclusive.

Sequence of Aryl hydrocarbon receptor (Homo sapiens) (P35869 whole entry, looked up): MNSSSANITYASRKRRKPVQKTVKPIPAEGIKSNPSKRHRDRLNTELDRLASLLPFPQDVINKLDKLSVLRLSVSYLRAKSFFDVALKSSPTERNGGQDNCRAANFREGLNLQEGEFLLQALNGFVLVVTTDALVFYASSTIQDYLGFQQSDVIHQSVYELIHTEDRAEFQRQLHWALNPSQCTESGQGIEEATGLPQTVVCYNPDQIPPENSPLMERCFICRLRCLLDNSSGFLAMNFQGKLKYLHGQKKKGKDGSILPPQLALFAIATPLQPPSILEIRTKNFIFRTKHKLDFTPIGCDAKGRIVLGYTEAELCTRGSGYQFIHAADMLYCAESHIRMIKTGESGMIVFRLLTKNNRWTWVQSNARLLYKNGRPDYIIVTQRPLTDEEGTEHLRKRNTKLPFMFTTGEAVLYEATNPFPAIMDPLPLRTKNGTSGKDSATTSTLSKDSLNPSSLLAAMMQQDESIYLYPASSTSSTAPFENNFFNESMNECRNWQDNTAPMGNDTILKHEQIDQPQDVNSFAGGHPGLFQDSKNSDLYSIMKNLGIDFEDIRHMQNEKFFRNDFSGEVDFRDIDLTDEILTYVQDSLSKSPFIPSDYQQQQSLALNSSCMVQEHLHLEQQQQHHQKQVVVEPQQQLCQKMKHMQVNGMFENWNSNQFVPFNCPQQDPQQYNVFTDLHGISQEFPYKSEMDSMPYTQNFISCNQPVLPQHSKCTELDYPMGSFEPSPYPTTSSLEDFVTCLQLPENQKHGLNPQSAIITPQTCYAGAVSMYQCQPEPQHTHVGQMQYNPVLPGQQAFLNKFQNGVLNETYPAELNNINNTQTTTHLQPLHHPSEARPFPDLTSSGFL
Sequence of Estrogen receptor (Homo sapiens) (P03372 whole entry, looked up): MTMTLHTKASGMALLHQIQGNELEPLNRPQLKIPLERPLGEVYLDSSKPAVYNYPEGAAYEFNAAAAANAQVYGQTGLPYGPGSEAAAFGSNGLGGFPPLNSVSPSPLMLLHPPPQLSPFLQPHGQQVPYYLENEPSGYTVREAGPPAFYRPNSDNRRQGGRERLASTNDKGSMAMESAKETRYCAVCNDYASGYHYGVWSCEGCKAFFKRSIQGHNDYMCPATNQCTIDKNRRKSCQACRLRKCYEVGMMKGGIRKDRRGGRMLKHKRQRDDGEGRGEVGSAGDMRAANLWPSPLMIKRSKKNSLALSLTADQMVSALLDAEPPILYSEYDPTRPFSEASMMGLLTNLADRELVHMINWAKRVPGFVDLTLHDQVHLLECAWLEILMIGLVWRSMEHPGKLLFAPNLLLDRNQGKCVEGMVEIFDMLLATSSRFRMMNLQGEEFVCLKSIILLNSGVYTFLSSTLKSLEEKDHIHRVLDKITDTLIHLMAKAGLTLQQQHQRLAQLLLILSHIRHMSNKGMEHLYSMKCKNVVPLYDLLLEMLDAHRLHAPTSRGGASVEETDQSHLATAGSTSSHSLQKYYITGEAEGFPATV
Sequence of Peroxisome proliferator-activated receptor gamma (Homo sapiens) (P37231 whole entry, looked up): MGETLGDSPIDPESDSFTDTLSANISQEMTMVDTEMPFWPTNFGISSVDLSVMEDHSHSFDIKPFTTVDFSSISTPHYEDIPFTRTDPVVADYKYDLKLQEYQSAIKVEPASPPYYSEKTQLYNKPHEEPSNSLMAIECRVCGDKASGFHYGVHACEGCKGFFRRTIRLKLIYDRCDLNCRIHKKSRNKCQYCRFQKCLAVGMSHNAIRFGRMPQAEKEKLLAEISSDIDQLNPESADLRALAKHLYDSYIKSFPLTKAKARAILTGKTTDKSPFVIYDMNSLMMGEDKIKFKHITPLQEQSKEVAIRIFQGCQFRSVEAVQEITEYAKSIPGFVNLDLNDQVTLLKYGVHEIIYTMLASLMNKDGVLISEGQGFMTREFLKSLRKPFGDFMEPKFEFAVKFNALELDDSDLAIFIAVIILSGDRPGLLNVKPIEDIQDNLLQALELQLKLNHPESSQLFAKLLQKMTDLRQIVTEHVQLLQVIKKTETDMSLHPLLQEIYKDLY
Sequence of Aromatase (Homo sapiens) (P11511 whole entry, looked up): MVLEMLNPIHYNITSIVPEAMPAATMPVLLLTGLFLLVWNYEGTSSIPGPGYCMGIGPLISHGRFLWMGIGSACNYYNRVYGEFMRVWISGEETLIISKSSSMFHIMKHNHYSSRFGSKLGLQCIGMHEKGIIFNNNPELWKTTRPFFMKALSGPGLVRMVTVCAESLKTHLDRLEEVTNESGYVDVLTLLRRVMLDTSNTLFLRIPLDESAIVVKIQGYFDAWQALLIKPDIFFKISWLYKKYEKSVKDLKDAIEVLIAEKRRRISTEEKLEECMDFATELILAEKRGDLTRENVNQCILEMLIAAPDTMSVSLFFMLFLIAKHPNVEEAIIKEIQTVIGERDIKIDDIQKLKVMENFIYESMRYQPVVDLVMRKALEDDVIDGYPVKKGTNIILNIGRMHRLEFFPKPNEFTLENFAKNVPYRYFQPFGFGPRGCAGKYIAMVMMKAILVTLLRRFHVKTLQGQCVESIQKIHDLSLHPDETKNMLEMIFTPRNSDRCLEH

As for `OCCOCC#CCOCCO`, the Potency result in [1], in experiment [2], in experiment [4], in experiment [5], in experiment [6] and in experiment [7] was “inactive” in each case. Besides, the Potency result (in [8]; in experiment [9]; with Aromatase (Homo sapiens); in [10]; in [11]; in experiment [12]) was “inactive” in each case. In addition, the Potency result in experiment [13], in experiment [14], in experiment [15], in experiment [16], in experiment [17] and in [18] was “inactive” each time. Further, in experiment [19], the Potency entry was “inactive”. For the same compound, in experiment [3], the call was inactive.

For the compound `CC(C)=CCC/C(C)=C/CC/C(C)=C/CCC(=O)OC/C=C(\C)CCC=C(C)C`, the Potency entry in experiment [1], in experiment [2], in [4], in experiment [5], in experiment [6] and in experiment [7] was “inactive” throughout. Also, the Potency result (in experiment [9]; with Aromatase (Homo sapiens); in experiment [10]; in experiment [11]; in experiment [12]; in [13]) was “inactive” throughout. Also, the Potency entry in experiment [14], in experiment [15], in experiment [16], in experiment [17], in experiment [18] and in [19] was “inactive” in each case. Besides, the call in experiment [3] was inactive.

Take `CN1C(=O)OC(C)(C)C1=O`: the Potency result in experiment [1], in experiment [2], in experiment [4], in experiment [5], in experiment [6] and in experiment [7] was “inactive” each time. Further, the Potency entry (in [9]; with Aromatase (Homo sapiens); in experiment [10]; in [11]; in experiment [12]; in experiment [13]) was “inactive” each time. Besides, the Potency entry in [15], in [16], in experiment [17], in [18] and in experiment [19] was “inactive” in each case. Further, the call in experiment [3] was inactive.

As for `Oc1cc2c(cc1O)[C@H]1c3ccc(O)c(O)c3OC[C@@]1(O)C2`, the Potency was 61.9 µM (active) in [1]; 49.2 µM (active) in experiment [2]; 49.2 µM (active) in [9]; 24.6 µM (active) with Aromatase (Homo sapiens); 24.6 µM (active) in [10]; 27.6 µM (active) in [12]. Moreover, the compound was classed as inactive in [3]. The Potency result in experiment [4], in experiment [5], in experiment [6], in [13], in experiment [17] and in experiment [18] was “inactive” each time.

With `Cc1cc2c(OCC(CNC(C)(C)C)OC(=O)c3ccccc3)cccc2[nH]1` (stereo not drawn), the Potency in experiment [1] is 11.9 µM (active); in experiment [2], 26.6 µM (active). In addition, the result in experiment [3] was inactive. In addition, the Potency result in experiment [4], in experiment [5], in experiment [6], in experiment [7], in [8] and in experiment [9] was “inactive” in each case. The Potency result (with Aromatase (Homo sapiens); in experiment [10]; in experiment [11]; in [12]; in [13]; in experiment [14]) was “inactive” throughout. For the same compound, the Potency entry in [15], in experiment [16], in experiment [17], in experiment [18] and in experiment [19] was “inactive” throughout.

For the compound `COc1cc(C(=O)NCCCCCC(=O)O)cc(OC)c1OC`, the Potency result in experiment [1], in experiment [2], in [5], in experiment [6], in experiment [7] and in experiment [8] was “inactive” throughout. The Potency result (in [9]; with Aromatase (Homo sapiens); in [10]; in experiment [11]; in [12]; in [13]) was “inactive” in each case. The Potency entry in experiment [14], in [15], in experiment [16], in experiment [17], in experiment [18] and in [19] was “inactive” each time. In addition, in experiment [3], the compound was called inactive.

With `N#CCc1ccc(Cl)cc1Cl`, the Potency entry in experiment [1], in experiment [2], in experiment [5], in [6], in experiment [7] and in experiment [8] was “inactive” in each case. The Potency result (in [9]; in the experiment with Aromatase (Homo sapiens); in experiment [10]; in experiment [11]; in experiment [12]; in [13]) was “inactive” throughout. Moreover, the Potency result in [14], in [15], in experiment [16], in experiment [17], in [18] and in [19] was “inactive” each time. Further, in experiment [3], the compound was called inactive.
